# AHR act = activators of human aryl hydrocarbon receptor. P35869. AHR-responsive luciferase reporter cells, luminescence. activation, % at 5 µM. 320,000 compounds, 2.5% hits. AID 2796; in the data active = activation above about 47%;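 note: 0% = vehicle wells and 100% = reference agonist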
# FXN GAA850 act = activators of GAA850 frataxin (FXN) promoter; HEK293 lucGAA850 FXN promoter luciferase reporter, 24 h; percent of 10 µM SAHA response; activation, % at 6 µM; 360,000 compounds, 0.56% hits; AID 540364;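 active = activation above the average of all compounds screened plus 3 SD, cutoff fixed separately per campaign, cut at about 7.5% in these data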;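 note: 0% = DMSO wells and 100% = 10 µM SAHA wells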
# HSP90 refold inh = inhibitors of HSP90 luciferase refolding in rabbit reticulocyte lysate; luciferase refolding luminescence, 3 h; 290,000 compounds, 0.91% hits; AID 1789; inhibition, % at 5.6 µM;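 active = inhibition above the screen-wide mean plus 3 SD, computed separately per campaign, cut at about 16% in these data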;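 note: 0% = DMSO wells and 100% = 60 µM geldanamycin wells; inhibitors lower the luminescence because luciferase stays unfolded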
# NR0B1 inh = inhibitors of human orphan nuclear receptor DAX1 (NR0B1); P51843; HEK293 Gal4-DAX1 luciferase reporter, luminescence; inhibition, % at 6.75 µM; 340,000 compounds, 0.99% hits; AID 504766;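 active = inhibition above the mean over all tested compounds plus 3 SD, cut at about 4.2% in these data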;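 note: 0% = DAX1-transfected cells with DMSO and 100% = empty-vector control cells with DMSO; inhibition shows as a rise in luminescence from relieved DAX1 repression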
# Target sequence (P51843 207-470 limits assumed): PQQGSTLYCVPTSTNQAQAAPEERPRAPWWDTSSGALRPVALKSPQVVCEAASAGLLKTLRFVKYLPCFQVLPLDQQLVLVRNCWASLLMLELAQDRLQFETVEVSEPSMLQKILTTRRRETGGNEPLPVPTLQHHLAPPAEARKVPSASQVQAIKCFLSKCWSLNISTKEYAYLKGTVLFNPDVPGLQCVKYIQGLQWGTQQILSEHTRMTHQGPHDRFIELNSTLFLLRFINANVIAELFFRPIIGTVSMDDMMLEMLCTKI
# HSF1 inh = HSF1 inhibition; 300,000 compounds, 0.77% hits; NIH3T3-HGL HSE-luciferase, MG132-induced, luminescence 8 h; active compounds read low; activity change, negative = inhibition, % at 7.5 µM (by protocol);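 active = more than half of replicate wells show activity change below -50%, luminescence cut by over half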;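 note: luciferase reports HSF-1 transcriptional activity via heat shock element; 0% = median of DMSO wells and -100% = zero luminescence signal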
# HSF1 activator = increases HSF-1 driven luciferase reporter signal | 300,000 compounds, 1.7% hits | AID 504408 | NIH3T3-HGL HSF-1 luciferase reporter, MG132, 8 h; 100% = twice DMSO control signal | activation, % at 9 µM;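 active = mean replicate activation of at least 50% with a set share of replicates each reaching 50%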;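 note: 0% = median of the neutral control wells and 100% = twice that signal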
# HSP90 confirm = HSP90 inhibition, confirmation assay. shares compounds with HSP90 refold inh. inhibition, % at 5.9 µM. 2,300 compounds, 64% hits. AID 1846. rabbit reticulocyte lysate, luciferase refolding luminescence, 3 h; in the data active = inhibition above about 18%;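 note: 0% = vehicle wells and 100% = reference inhibitor wells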
# FLuc counter = firefly luciferase inhibition, HSP90 counter-screen; shares compounds with HSP90 refold inh; purified native firefly luciferase, luminescence; inhibition, % at 5.9 µM; 2,300 compounds, 48% hits;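 active = inhibition above the mean inhibition of all tested sample wells plus 3 SD, cut at about 10% in these data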;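 note: 0% = DMSO with luciferase and 100% = wells lacking luciferase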
# The depositor's hits bear a star; · = no result shown. Sampled rows, rich in hits. Any-hit rate of the full collection: about 5.9%.
SMILES,AHR act,FXN GAA850 act,HSP90 refold inh,NR0B1 inh,HSF1 inh,HSF1 activator,HSP90 confirm,FLuc counter
CCN(CC)c1ccc(/C=C(\C#N)c2ccccn2)cc1,-8,-5,21*,-2,-58*,-64,70*,60*
O=C(O)CCNC(=O)/C(=C/c1ccco1)NC(=O)c1ccco1,0,1,30*,1,-6,2,2,-2
O=C(OCC(F)(F)F)c1cccc(COc2ccc3ccccc3c2)c1,-17,4,25*,-5,-62*,-66,93*,22*
COc1cc(SC)ccc1C(=O)Nc1nc2ccccc2[nH]1,-4,-14,99*,-4,-92*,-93,97*,92*
O=C(COC(=O)c1nsc(Cl)c1Cl)NC1CCCC1,0,-1,23*,1,8,9,-5,-14
Cc1nnc(SC(C(=O)Nc2ccc(Cl)c([N+](=O)[O-])c2)c2ccccc2)[nH]c1=O (stereo not given),-1,-2,-4,0,6,16,·,·
O=C(Nc1ccc2[nH]ccc2c1)c1ccccc1,-4,2,44*,-2,1,10,56*,30*
CCOc1ccc(NS(=O)(=O)c2cc(C(=O)NCCCN3CCCC3=O)ccc2C)cc1,0,0,·,1,·,·,·,·
CCCn1c(C)cc(C(=O)COC(=O)c2nccnc2N)c1C,0,0,25*,0,1,12,40*,57*
CCc1ccc(C2=NN(C(=O)OC)C(O)(C(F)(F)F)C2)cc1 (stereo not given),0,0,40*,-2,4,24,64*,49*
Cc1nc(NC2CCCC2)sc1C(=O)N(C)C,5,1,-4,1,-6,1,·,·
CN1C(=O)Nc2cccc3cccc1c23,4,1,21*,4.4*,10,5,0,-4
Fc1cccc(Cl)c1C1Nc2cccc3cccc(c23)N1,7,3,19*,0,-4,0,-2,-5
CN(C)S(=O)(=O)c1ccc(N2CCOCC2)c(C(=O)NCc2ccc3c(c2)OCO3)c1,-1,0,·,0,·,·,·,·
O=C(NC1CCCCC1)NC1(C(=O)NCCCN2CCOCC2)CCCCC1,0,-1,27*,-1,3,11,-1,-3
C(=N\Nc1nc2ccccc2[nH]1)/c1ccccn1,·,-9,79*,-5,0,-2,88*,85*
Oc1ccc(-c2csc(Nc3ccccn3)n2)cc1,27,4,21*,4.7*,30,63*,-2,-12
O=C(N/C(=C\c1cccs1)C(=O)N1CCCCCC1)c1ccccc1,0,2,31*,0,-3,-2,-1,-20
O=C1CC(C(=O)N2CCCc3ccccc32)CN1c1ccc(Cl)cc1 (stereo not given),-4,-1,4,0,-7,20,·,·
CCOC(=O)Nc1ccc2c(c1)N(C(=O)CCN(CC)CC)c1ccccc1CC2,5,-1,26*,0,-4,-9,-1,-3
C=CCN(CC=C)C(=S)Nc1ccc2nsnc2c1,11,2,31*,-1,-4,21,-1,-13
Oc1[nH]c2ccccc2c1/C=N/N1CCCCC1,35,1,-1,0,-1,-12,·,·
COc1ccc(-n2ncc3c(NC(C)C)ncnc32)cc1,-6,-1,17*,0,4,2,43*,31*
O=C(c1ccc([N+](=O)[O-])cc1)N1CCN(C(=O)c2ccco2)CC1,0,-2,21*,0,-1,-2,3,-4
Cc1nn(C(C)(C)C)c(C)c1/C=N/OC(=O)Nc1ccc(Cl)cc1,-8,-14,86*,-9,-92*,-92,86*,87*
SMILES,AHR act,FXN GAA850 act,HSP90 refold inh,NR0B1 inh,HSF1 inh,HSF1 activator,HSP90 confirm,FLuc counter
COc1ccc(C/C(C)=N/NC(=S)Nc2ccccc2F)cc1,16,-3,36*,2,-64*,-70,48*,35*
COc1ccc(OC)c2c1sc(=NC(=O)C1CC1)n2C,24,5,1,0,-3,-15,·,·
O=C(Cc1c(F)cccc1Cl)Nc1ccc(S(=O)(=O)Nc2nccs2)cc1,1,2,-4,-1,-6,-11,·,·
O=C(CSc1ncn(-c2ccccc2)n1)N1CCN(c2ccccc2)CC1,11,0,35*,0,0,8,-6,-6
Cc1cc(C)n(-c2nc3ccccc3c(=O)n2OCC(=O)OCc2ccccc2)n1,·,0,-1,0,3,5,·,·
Cc1cnc(NC(=O)c2cc(-c3ccccc3)nn2-c2ccccc2)s1,·,1,·,2,·,·,·,·
Cc1ccc(C2=NS(=O)(=O)N(C)C(C(=O)N3CCCCC3)=C2)cc1,2,1,-6,0,-9,1,·,·
CCN(CC)c1ccc(/C=N/Nc2nc3ccccc3[nH]2)c(O)c1,51*,-11,40*,-4,132,169*,23*,-18
Cc1cccc(NC(=O)NCCN2CCCCC2)c1,1,0,25*,0,-11,-2,-9,-12
CCc1cc(=O)oc2cc(OCc3ccc(C(=O)O)o3)ccc12,9,2,27*,1,3,2,33*,-3
Cc1cc(C)n(-c2ccc(C(=O)NCC(=O)Nc3cc(Cl)ccc3Cl)cc2)n1,3,1,·,0,·,·,·,·
Cc1cn([C@H]2C[C@H](O)[C@@H](CCC(=O)NCc3ccco3)O2)c(=O)[nH]c1=O,·,-2,·,-1,·,·,·,·
CCOc1ccc(CCNC(=O)COC(=O)C2CC2)cc1OCC,1,2,·,0,-5,0,·,·
C/C(=N\NC(=O)c1ccc(N/N=C(\C)c2ccc(O)cc2)cc1)c1ccc(O)cc1,10,-3,27*,-1,8,31,4,-17
COc1ccc(OC(=O)COc2cc(C)ccc2C)cc1,0,2,-2,-2,-3,16,·,·
COc1ccc(C(=O)Nc2ccc(C)cn2)c(OC)c1,49*,-13,88*,-4,-37,-33,88*,82*
O=C(N[C@@H](Cc1c[nH]c2ccccc12)C(=O)O)C1CCN(S(=O)(=O)c2cccs2)CC1,8,1,20*,0,-5,22,4,0

# Screening data from PubChem.
